Data reported in PubChem BioAssay (EPA / NIEHS).
“And” between values parts separate entries of the source, which are not always exact repeats. Equal entries are not always repeated. Records with an inconclusive call do not appear. Some compounds were tested as several samples or in several runs, with calls that do not always agree. The source made the active and inactive calls. The calls were made as follows, unless noted: active = hit-call score of the fitted dose curve at least 0.9, where 1 is the maximum; inactive = score below 0.9.

Assays:
[1] = molecular target: Nuclear respiratory factor 1 (Homo sapiens) (UniProt Q16656); test: ATG_NRF1_CIS: Attagene CIS-FACTORIAL HepG2 Assay for human Nuclear Respiratory Factor 1 (NRF1) Orphan Gene (AID 2282987); conditions: HepG2 NRF1 cis-element reporter, Attagene multiplex; actives raise or lower the signal
How it was run: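 Reporter mRNA induction or loss in HepG2 cells after 24 h dosing; cis-regulated reporter constructs report endogenous transcription-factor activity. Quantified by RT-PCR/capillary electrophoresis fluorescence, DMSO-referenced.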

[2] = ATG_NFI_CIS: Attagene CIS-FACTORIAL HepG2 Assay for human Nuclear Factor I (NFI) (AID 2282989); conditions: HepG2 cis-regulatory reporter, NFI response element transcription; actives raise or lower the signal
How it was run: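 After transient transfection of HepG2 with cis-promoter reporter constructs and 24 h dosing, RNA is reverse-transcribed, amplified, 6-FAM end-labelled and HpaI-digested before capillary analysis. Bidirectional curve fitting against DMSO.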

[3] = molecular target: Myc proto-oncogene protein (Homo sapiens) (UniProt P01106); test: ATG_Myc_CIS: Attagene CIS-FACTORIAL HepG2 Assay for human Myelocytomatosis (Myc) Proto-Oncogene Transcription Factor (AID 2282990); conditions: HepG2, Attagene cis-reporter transcription factor activity; actives raise or lower the signal
How it was run: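 Multiplexed cis-reporter transcription in HepG2 cells after 24 h chemical treatment. Reporter mRNA measured by RT-PCR and capillary electrophoresis fluorescence; activity fitted bidirectionally against DMSO control.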

[4] = ATG_NF_kB_CIS: Attagene CIS-FACTORIAL HepG2 Assay for human Nuclear Factor Kappa B (NF-kB) (AID 2282991); conditions: HepG2 Attagene cis-factorial NF-kB reporter mRNA; actives raise or lower the signal
How it was run: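 DMSO served as negative control and baseline for bidirectional curve fitting. Transiently transfected HepG2 cells were dosed for 24 h, then reporter transcripts were measured by RT-PCR with capillary electrophoresis detection.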

[5] = ATG_NRF2_ARE_CIS: Attagene CIS-FACTORIAL HepG2 Assay for human Nuclear Factor Erythroid 2 Related Factor 2 (NFR2) response to Antioxidant Response Elements (ARE) (AID 2282992); conditions: HepG2 Attagene ARE/NRF2 reporter, transcription factor activity; actives raise or lower the signal
How it was run: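 Fluorescence intensity of reporter-specific cDNA fragments, separated by capillary electrophoresis, reflects mRNA induction in transfected HepG2 cells at 24 h. Activity is fitted bidirectionally, DMSO serving as baseline.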

[6] = ATG_Oct_MLP_CIS: Attagene CIS-FACTORIAL HepG2 Assay for human Octamer-Binding Transcription Factor (Oct) (AID 2282993); conditions: HepG2 Attagene cis-factorial Oct reporter, mRNA; actives raise or lower the signal
How it was run: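 Cells of the HepG2 line express promoter-controlled reporter sequences whose mRNA levels, after 24 h treatment, are measured by RT-PCR and capillary electrophoresis. Increases and decreases are scored relative to DMSO.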

[7] = molecular target: Cellular tumor antigen p53 (Homo sapiens) (UniProt P04637); test: ATG_p53_CIS: Attagene CIS-FACTORIAL HepG2 Assay for human p53 Transcription Factor (AID 2282994); conditions: HepG2 p53 cis-element reporter, Attagene mRNA; actives raise or lower the signal
How it was run: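 Transiently transfected HepG2 (multiple cis reporter transcription units); exposure 24 h; reporter RNA via RT-PCR, 6-FAM extension, 2 h HpaI digest at 37 C, CE detection; DMSO baseline.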

[8] = molecular target: human Peroxisome Proliferator-activated Receptor alpha (PPARa), PPARA (gene 5465) (UniProt Q07869); test: ATG_PPARa_TRANS: Attagene TRANS-FACTORIAL HepG2 Assay for human Peroxisome Proliferator-activated Receptor alpha (PPARa) (AID 2283001; active = hit-call score of the fitted dose curve at least 0.9, where 1 is the maximum;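 as to AC50: potency for gain of reporter signal over DMSO so agonist or activator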)
How it was run: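 Exposure: 24 h, transiently transfected HepG2 cells. Endpoint: GAL4-UAS reporter mRNA, RT-PCR with capillary electrophoresis fluorescence. Baseline: DMSO; increases fitted.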

[9] = molecular target: human Peroxisome Proliferator-activated Receptor delta (PPARd), PPARD (gene 5467) (UniProt Q03181); test: ATG_PPARd_TRANS: Attagene TRANS-FACTORIAL HepG2 Assay for human Peroxisome Proliferator-activated Receptor delta (PPARd) (AID 2283002; active = hit-call score of the fitted dose curve at least 0.9, where 1 is the maximum)
How it was run: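 Multiplexed trans-activation format: HepG2 liver cells expressing exogenous NR-Gal4 chimeras and GAL4-UAS reporters were exposed for 24 h. Reporter mRNA was detected by RT-PCR with capillary electrophoresis fluorescence; activity fitted as gain of signal relative to DMSO.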

[10] = molecular target: human Retinoic Acid Receptor gamma (RARg), RARG (gene 5916) (UniProt P13631); test: ATG_RARg_TRANS: Attagene TRANS-FACTORIAL HepG2 Assay for human Retinoic Acid Receptor gamma (RARg) (AID 2283009; active = hit-call score of the fitted dose curve at least 0.9, where 1 is the maximum)
How it was run: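 Readout: reporter transcript levels via RT-PCR, 6-FAM primer-extension labelling, HpaI digestion and capillary electrophoresis. Cells: HepG2 carrying transfected RARg-GAL4 chimera plus UAS reporter set. Dosing 24 h; DMSO negative control.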

[11] = BSK_3C_uPAR: BioMAP Diversity Plus: 3C Assay for Urokinase-type plasminogen activator receptor (uPAR) Biomarker Activity (AID 2282998); conditions: BioMAP 3C HUVEC, uPAR biomarker ELISA; actives raise or lower the signal
How it was run: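 Endothelial primary cells of human umbilical vein origin received test chemical; 24 h later uPAR was assayed by ELISA. Fitting was bidirectional, DMSO as negative control.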

[12] = BSK_4H_Eotaxin3: BioMAP Diversity Plus: 4H Assay for Eotaxin 3 Biomarker Activity (AID 2283000); conditions: primary human endothelial cells (HUVEC); actives raise or lower the signal
How it was run: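 Eotaxin-3 (CCL26) levels were measured by ELISA in HUVEC primary cultures 24 h post-dosing. Gain or loss of signal was fitted in both directions, with DMSO serving as baseline and negative control.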

[13] = read-out: Intercellular Adhesion Molecule 1 (ICAM1), ICAM1 (gene 3383); test: BSK_3C_ICAM1: BioMAP Diversity Plus: 3C Assay for Intercellular Adhesion Molecule 1 (ICAM1) Biomarker Activity (AID 2283003); conditions: primary human endothelial cells (HUVEC); actives raise or lower the signal
How it was run: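 ELISA read-out of ICAM-1; HUVEC (primary human), 3C system, 24 h post-dosing; bidirectional fit vs DMSO baseline.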

[14] = BSK_3C_Proliferation: Cell Proliferation Assessment in the BioMAP Diversity Plus: 3C Assay (AID 2283006); conditions: primary human endothelial cells (HUVEC);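 as to AC50: potency may reflect either rise or fall in cell number versus DMSO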
How it was run: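 HUVEC, sub-confluent; 48 h chemical exposure; 10% TCA fix, 0.1% SRB stain, A560 total protein. Gain or loss of signal fitted both directions vs DMSO control.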

[15] = molecular target: Peroxisome proliferator-activated receptor gamma (Homo sapiens) (UniProt P37231); test: ATG_PPARg_TRANS: Attagene TRANS-FACTORIAL HepG2 Assay for human Peroxisome Proliferator-activated Receptor-gamma (PPARg) (AID 2283007; active = hit-call score of the fitted dose curve at least 0.9, where 1 is the maximum)
How it was run: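 Chimeric NR-Gal4 transactivation is measured in transiently transfected HepG2 cells by reporter mRNA induction at 24 h. Detection uses RT-PCR with fluorescent labelling and capillary electrophoresis; DMSO defines baseline.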

[16] = molecular target: Nuclear receptor subfamily 1 group I member 2 (Homo sapiens) (UniProt O75469); test: ATG_PXR_TRANS: Attagene TRANS-FACTORIAL HepG2 Assay for human Pregnane X Receptor (PXR) (AID 2283008; active = hit-call score of the fitted dose curve at least 0.9, where 1 is the maximum)
How it was run: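 Transient HepG2 transfectants carrying multiplexed reporter transcription units; PXR activity read through a Gal4 chimera. 24 h exposure. RT-PCR/CE fluorescence; upward curve fit referenced to DMSO.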

[17] = BSK_3C_TissueFactor: BioMAP Diversity Plus: 3C Assay for Tissue Factor Biomarker Activity (AID 2282997); conditions: BioMAP 3C HUVEC, tissue factor biomarker readout; actives raise or lower the signal
How it was run: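 Tissue Factor measured by ELISA, 24 h after treatment of primary HUVEC in the BioMAP 3C setting.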

[18] = molecular target: human Retinoic Acid Receptor beta (RARb), RARB (gene 5915) (UniProt P10826); test: ATG_RARb_TRANS: Attagene TRANS-FACTORIAL HepG2 Assay for human Retinoic Acid Receptor beta (AID 2283004; active = hit-call score of the fitted dose curve at least 0.9, where 1 is the maximum)
How it was run: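 HepG2 cells were transiently transfected with GAL4-UAS reporter units that report activity of exogenous chimeric NR-Gal4 proteins, then exposed to compound for 24 h. Reporter mRNA was quantified by RT-PCR with capillary electrophoresis fluorescence, as gain of signal over DMSO.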

[19] = molecular target: Retinoic acid receptor alpha (Homo sapiens) (UniProt P10276); test: ATG_RARa_TRANS: Attagene TRANS-FACTORIAL HepG2 Assay for human Retinoic Acid Receptor alpha (RARa) (AID 2283005; active = hit-call score of the fitted dose curve at least 0.9, where 1 is the maximum)
How it was run: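 HepG2 cells transiently transfected with multiple reporter units expressing chimeric RARα-GAL4 fusion, with GAL4-UAS-driven reporters. After 24 h compound exposure, reporter mRNA induction quantified by RT-PCR and capillary electrophoresis with fluorescent labeling; gain-of-signal fitted relative to DMSO control.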

[20] = BSK_3C_VCAM1: BioMAP Diversity Plus: 3C Assay for Vascular cell adhesion molecule 1 (VCAM1) Biomarker Activity (AID 2282999); conditions: BioMAP 3C HUVEC, VCAM1 ELISA, cytokine-stimulated; actives raise or lower the signal
How it was run: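 Vascular primary endothelium (human umbilical vein) was exposed to chemicals and assayed 24 h later. VCAM-1 levels came from ELISA, with DMSO serving as baseline for bidirectional fitting.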

Measured: AC50

Chain of Cellular tumor antigen p53 (Homo sapiens) (P04637 whole entry, looked up): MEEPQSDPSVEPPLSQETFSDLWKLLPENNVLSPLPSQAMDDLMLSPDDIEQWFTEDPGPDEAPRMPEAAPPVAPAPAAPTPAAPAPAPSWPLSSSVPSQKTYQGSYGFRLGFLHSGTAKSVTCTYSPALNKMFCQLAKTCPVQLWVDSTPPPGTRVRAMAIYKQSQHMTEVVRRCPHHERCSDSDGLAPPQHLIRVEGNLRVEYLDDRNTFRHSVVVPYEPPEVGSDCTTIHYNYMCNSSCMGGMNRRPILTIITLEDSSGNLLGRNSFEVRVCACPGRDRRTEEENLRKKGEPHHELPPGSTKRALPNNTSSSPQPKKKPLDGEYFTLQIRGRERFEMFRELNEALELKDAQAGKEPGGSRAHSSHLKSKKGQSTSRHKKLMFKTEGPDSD
Chain of Nuclear receptor subfamily 1 group I member 2 (Homo sapiens) (O75469 whole entry, looked up, the tested form may be a part): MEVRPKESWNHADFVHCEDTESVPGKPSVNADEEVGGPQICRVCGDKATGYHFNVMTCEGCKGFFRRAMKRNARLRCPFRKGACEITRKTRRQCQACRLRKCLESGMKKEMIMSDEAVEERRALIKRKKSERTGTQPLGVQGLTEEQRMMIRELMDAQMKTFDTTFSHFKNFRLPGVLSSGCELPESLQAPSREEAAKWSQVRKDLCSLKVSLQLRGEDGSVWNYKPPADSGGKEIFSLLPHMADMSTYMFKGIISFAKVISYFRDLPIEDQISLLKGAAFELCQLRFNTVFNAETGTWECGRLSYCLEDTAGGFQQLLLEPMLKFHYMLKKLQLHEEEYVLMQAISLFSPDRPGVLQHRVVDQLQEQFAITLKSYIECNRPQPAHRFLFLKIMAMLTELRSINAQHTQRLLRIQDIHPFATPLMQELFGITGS
Chain of Peroxisome proliferator-activated receptor gamma (Homo sapiens) (P37231 whole entry, looked up, the tested form may be a part): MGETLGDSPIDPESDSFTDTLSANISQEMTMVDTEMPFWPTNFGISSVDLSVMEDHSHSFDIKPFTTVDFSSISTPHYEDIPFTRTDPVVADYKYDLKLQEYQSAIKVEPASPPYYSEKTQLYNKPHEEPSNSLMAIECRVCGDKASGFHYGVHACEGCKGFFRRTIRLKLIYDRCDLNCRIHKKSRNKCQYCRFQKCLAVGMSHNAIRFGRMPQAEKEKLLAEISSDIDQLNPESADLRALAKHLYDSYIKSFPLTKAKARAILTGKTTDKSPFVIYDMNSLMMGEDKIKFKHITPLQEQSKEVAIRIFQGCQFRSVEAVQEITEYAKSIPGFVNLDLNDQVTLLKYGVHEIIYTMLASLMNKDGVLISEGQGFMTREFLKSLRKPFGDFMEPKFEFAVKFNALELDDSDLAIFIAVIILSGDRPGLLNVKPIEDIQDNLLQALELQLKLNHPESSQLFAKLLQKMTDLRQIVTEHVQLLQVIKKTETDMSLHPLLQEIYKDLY
Chain of human Peroxisome Proliferator-activated Receptor delta (PPARd), PPARD (gene 5467) (Q03181 whole entry, looked up, the tested form may be a part): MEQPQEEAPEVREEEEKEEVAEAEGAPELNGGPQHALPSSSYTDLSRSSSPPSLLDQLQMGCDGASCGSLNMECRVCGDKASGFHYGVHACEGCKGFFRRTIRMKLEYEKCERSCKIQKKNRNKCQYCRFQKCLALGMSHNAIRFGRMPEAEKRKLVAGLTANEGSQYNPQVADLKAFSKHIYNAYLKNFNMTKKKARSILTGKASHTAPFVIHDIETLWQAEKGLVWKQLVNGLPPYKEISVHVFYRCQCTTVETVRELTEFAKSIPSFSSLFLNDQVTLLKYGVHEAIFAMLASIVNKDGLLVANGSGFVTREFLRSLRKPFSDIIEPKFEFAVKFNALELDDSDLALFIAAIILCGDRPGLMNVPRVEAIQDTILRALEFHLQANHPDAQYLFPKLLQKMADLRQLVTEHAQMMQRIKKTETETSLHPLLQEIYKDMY
Chain of human Retinoic Acid Receptor gamma (RARg), RARG (gene 5916) (P13631 whole entry, looked up, the tested form may be a part): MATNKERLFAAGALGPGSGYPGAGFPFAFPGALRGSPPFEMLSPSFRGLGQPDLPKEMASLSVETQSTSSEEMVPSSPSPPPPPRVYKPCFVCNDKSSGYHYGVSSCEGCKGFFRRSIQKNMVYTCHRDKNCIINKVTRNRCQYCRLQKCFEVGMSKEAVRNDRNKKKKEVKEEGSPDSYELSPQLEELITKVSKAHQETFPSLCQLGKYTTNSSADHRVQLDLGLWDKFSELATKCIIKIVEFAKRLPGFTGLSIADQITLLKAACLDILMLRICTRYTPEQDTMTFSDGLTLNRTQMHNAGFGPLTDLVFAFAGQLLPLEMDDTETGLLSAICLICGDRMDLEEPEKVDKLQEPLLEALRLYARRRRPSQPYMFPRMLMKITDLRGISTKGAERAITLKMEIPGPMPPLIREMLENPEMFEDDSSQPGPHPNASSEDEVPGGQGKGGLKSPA
Chain of human Peroxisome Proliferator-activated Receptor alpha (PPARa), PPARA (gene 5465) (Q07869 whole entry, looked up, the tested form may be a part): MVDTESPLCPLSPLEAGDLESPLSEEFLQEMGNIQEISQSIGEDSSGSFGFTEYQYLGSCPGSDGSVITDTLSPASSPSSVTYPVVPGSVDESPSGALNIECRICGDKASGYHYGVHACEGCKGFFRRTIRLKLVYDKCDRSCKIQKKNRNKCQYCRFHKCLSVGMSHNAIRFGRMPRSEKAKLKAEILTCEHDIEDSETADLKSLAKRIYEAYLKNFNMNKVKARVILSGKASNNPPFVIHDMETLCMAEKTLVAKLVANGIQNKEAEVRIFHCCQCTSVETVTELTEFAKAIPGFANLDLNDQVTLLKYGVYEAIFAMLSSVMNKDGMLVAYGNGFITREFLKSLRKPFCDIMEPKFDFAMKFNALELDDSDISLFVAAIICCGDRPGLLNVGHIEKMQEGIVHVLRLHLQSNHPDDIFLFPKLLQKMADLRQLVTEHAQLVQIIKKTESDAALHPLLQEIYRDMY
Chain of Nuclear respiratory factor 1 (Homo sapiens) (Q16656 whole entry, looked up): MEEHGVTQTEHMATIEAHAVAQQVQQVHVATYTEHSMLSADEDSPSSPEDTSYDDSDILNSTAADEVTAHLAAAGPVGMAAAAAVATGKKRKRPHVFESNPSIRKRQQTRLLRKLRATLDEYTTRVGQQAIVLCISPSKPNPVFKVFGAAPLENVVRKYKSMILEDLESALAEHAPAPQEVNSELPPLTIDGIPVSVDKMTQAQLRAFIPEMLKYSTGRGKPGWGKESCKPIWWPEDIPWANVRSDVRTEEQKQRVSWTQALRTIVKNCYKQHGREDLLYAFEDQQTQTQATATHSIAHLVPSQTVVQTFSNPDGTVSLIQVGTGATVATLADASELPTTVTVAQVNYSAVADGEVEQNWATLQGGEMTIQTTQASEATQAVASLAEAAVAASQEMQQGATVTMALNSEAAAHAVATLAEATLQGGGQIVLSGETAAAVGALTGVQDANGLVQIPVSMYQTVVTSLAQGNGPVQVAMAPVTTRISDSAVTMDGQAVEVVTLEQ
Chain of Myc proto-oncogene protein (Homo sapiens) (P01106 whole entry, looked up): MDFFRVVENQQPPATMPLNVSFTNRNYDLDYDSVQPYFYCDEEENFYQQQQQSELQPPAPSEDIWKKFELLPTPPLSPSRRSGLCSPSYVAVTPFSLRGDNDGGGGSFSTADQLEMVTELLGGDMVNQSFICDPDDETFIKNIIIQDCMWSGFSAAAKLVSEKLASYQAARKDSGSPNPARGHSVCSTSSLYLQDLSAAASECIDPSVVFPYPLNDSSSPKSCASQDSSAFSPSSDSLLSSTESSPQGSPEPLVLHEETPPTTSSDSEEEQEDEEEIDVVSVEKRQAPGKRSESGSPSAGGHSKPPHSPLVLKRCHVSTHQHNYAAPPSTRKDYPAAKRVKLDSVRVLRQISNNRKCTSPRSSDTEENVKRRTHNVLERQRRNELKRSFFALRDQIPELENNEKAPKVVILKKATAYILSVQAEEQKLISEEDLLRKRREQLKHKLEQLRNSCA
Chain of human Retinoic Acid Receptor beta (RARb), RARB (gene 5915) (P10826 whole entry, looked up, the tested form may be a part): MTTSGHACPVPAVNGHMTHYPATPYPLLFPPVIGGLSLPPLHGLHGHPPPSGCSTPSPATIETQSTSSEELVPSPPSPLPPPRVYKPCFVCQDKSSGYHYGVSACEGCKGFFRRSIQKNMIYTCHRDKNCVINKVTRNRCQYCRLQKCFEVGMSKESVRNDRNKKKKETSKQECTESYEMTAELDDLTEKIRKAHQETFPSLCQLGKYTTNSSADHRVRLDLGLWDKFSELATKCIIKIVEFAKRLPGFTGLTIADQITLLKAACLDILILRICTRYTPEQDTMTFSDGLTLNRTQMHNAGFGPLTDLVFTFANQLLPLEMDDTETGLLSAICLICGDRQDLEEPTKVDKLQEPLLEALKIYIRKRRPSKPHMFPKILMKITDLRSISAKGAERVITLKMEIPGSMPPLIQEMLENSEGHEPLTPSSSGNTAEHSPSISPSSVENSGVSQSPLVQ
Chain of Retinoic acid receptor alpha (Homo sapiens) (P10276 whole entry, looked up, the tested form may be a part): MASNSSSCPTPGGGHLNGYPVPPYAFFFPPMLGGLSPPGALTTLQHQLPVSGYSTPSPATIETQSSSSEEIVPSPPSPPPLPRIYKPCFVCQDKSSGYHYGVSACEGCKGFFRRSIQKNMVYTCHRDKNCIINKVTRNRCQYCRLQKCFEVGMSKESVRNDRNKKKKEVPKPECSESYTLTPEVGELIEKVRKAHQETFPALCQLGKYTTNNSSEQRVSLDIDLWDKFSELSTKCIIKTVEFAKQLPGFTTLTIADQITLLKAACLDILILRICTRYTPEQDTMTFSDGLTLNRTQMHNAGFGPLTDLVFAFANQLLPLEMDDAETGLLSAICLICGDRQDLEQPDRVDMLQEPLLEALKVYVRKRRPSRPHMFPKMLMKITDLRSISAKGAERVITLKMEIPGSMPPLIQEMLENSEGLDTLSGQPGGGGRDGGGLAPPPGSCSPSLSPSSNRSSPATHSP

CCCCCCOC(=O)c1ccccc1
inactive: [1] | [2] | [3] | [4] | [5] | [6] | [7] | [8] | [9] | [10]

C=CC/C=C/C/C=C/C/C=C/C
not listed: [17] | [18] | [19] | [20]
inactive: all other assays above

O=C(O)C(F)(OC(F)(F)C(F)(OC(F)(F)C(F)(OC(F)(F)C(F)(F)C(F)(F)F)C(F)(F)F)C(F)(F)F)C(F)(F)F (stereo unspecified)
not listed: [20]
inactive: all other assays above

CC(CCl)OP(=O)(OC(C)CCl)OC(C)CCl (stereo unspecified)
active: [16] 0.801 µM
not listed: [8] | [9] | [14] | [17] | [18] | [19]
inactive: all other assays above

O=C(CC(=O)C(F)(F)C(F)(F)F)C(F)(F)F
inactive: [1] | [2] | [3] | [4] | [7] | [17] | [11] | [20] | [12] | [8] | [9] | [13] | [14] | [16] | [10]
active: [4] 150 µM | [5] 94.6 µM and 109 µM | [7] 112 µM | [15] 76.1 µM and 61.2 µM

O=C(O)C(F)(F)C(F)(F)C(F)(F)C(F)(F)C(F)(F)C(F)(F)C(F)(F)C(F)(F)C(F)(F)C(F)F
active: [5] 26.3 µM | [12] 29.1 µM | [8] 19.4 µM | [14] 56.7 µM and 47 µM | [15] 25.8 µM | [16] 64.5 µM
inactive: [1] | [2] | [3] | [4] | [6] | [7] | [17] | [11] | [12] | [13] | [18] | [10]
